Reference: PubChem BioAssay AID463173 (ICCB-Longwood Screening Facility, Harvard Medical School, 2010)
Out of some 52,000 compounds screened, about 1,700 (3.3%) were called active. Rule as the data show it: active = survival mostly below about 52% (no sharp cut-off); inactive = mostly above about 56%. For the sample, actives were picked, then their nearest neighbours and some compounds at random.

Each compound was assayed on Wild type (assay: S. aureus survival, RN4220 and DeltatarO strains – OD600, teichoic acid synthesis inhibitors, primary screen (AID 463173)). Conditions: S. aureus RN4220 wild type/DeltatarO growth, OD600, 18 h, stronger effect = lower value, concentration not given here.

Structure (SMILES) | survival
CCCOc1ccc(C2SCC(=O)Nc3c2c(C)nn3-c2cccc(C)c2)cc1OC (stereo not drawn) | 62% (inactive)
CC(=O)c1ccc(NC(=O)c2sc3nc4c(cc3c2N)N2CCC4CC2)cc1 | 95% (inactive)
Cc1ccc(CN2C(=O)c3ccccc3Sc3ccc(C(=O)N4CCC5(CC4)OCCO5)cc32)cc1 | 75% (inactive)
Cc1cccc(-n2c(/C=C/c3ccccc3O)nc3ccccc3c2=O)c1 | 12% (inactive)
CN1CCC2(CC1)CC(NC=O)c1ccccc1O2 (stereo not drawn) | 108% (inactive)
Cc1ccc2scc(N3CCN(C)CC3)c(=O)c2c1 | 136% (inactive)
CCCC1(CCC)C(=O)NC(=Nc2ccccc2)NC1=O | 107% (inactive)
CCSc1nnc(NC(=O)c2cccn(Cc3ccccc3Cl)c2=O)s1 | 71% (inactive)
Nc1c2c(nc3sc4c(c13)CCCC4)CCCC2 | 118% (inactive)
Cc1ccc(NC(=O)N(Cc2ccc3c(c2)OCO3)C2CCN(Cc3ccccc3)CC2)cc1F | 76% (inactive)
COc1ccc(CN2C(=O)CC(=O)NC2=S)cc1 | 107% (inactive)
CCCCCn1c(=O)c(C(=O)Nc2ccccc2S(N)(=O)=O)c(O)c2ccccc21 | 0% (active)
COc1cccc(-n2c(/C=C/c3ccccc3O)nc3ccccc3c2=O)c1 | 20% (inactive)
Cc1ccc(-c2nc(CN3C(=O)CN=C(c4ccccc4)c4ccccc43)c(C)o2)cc1 | 72% (inactive)
CCCc1nc2ccccc2c(=O)n1-c1ccccc1 | 127% (inactive)
Cc1ccccc1-c1nc(CN2C(=O)CN=C(c3ccccc3)c3ccccc32)c(C)o1 | 2% (active)
c1cc(C2CCNCC2)ccn1 | 104% (inactive)
C1CNC2NCCNC2N1 (stereo not drawn) | 125% (inactive)
Cc1ccccc1-n1c(/C=C/c2c(C)[nH]c3ccccc23)nc2ccccc2c1=O | 6% (active)
O=S1(=O)N(Cc2ccccc2Cl)CCCN1Cc1ccccc1Cl | -4% (active)
Cc1ccc(-n2c(/C=C\c3ccc(F)c(F)c3)nc3ccccc3c2=O)c(C)c1 | 68% (inactive)
CN1C(=O)C(=Cc2ccco2)C(=O)N(C)C1=O | 109% (inactive)
CCCOc1ccc(CCN)cc1Cl | 107% (inactive)
